This is an account of results in the supplement of paper PMC7156485.
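Further: TDF denotes transformed human dermal fibroblasts of mesenchymal origin.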

The subject of the experiment is HCC1569. Kind of experiment: cell number relative to DMSO (% of DMSO); higher = more cells (less growth inhibition / toxicity). To be noted: concentration: 10 µM; 24 h. In short, it runs like this:
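For HCC1569 and TDF cells, compounds at 10 µM were applied for 24 h at 37 °C in triplicate in 384-well plates. Cells were fixed in 3.7% formaldehyde, stained for H1.0 and with DAPI, and imaged at ×10 over six fields per well. The endpoint, H1.0 nuclear intensity or cell number, is shown as percent of the plate control using the median of replicates. Positional effects were smoothed for HCC1569 only.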
`O=C(OC12CC3CC(CC(C3)C1)C2)c1ccc(NCc2cc(O)ccc2O)cc1` [1-adamantyl 4-[(2,5-dihydroxybenzyl)amino]benzoate] registered a cell number of 8.48. `N=C(N)N1CCc2ccccc2C1` [Debrisoquin] showed a cell number of 103.

`CCCCCCCCCCCCCCCCn1cc[n+](Cc2ccccc2)c1C.[I-]` had a cell number of 99.1. Next, `CC(=O)N[C@@H](CS)C(N)=O`: 109; `C=C1C(=CC=C2CCCC3(C)C2CCC3C(C)CCCC(C)(C)O)CC(O)CC1O` (centres undefined) [Calcitriol]: 102. Take `COc1cc2c(Nc3ccc(Br)cc3F)ncnc2cc1OCC1CCN(C)CC1` [Vandetanib]: the cell number was 54.4.

Molecule `CCCCCCCCCCCCCCCCCC(=O)O` [Octadecanoic acid] had a cell number of 102. To `CC=CCC=CCCC(=O)C1OC1C(N)=O` (centres undefined) [Cerulenin] belongs 92.6; to `O=c1cc(-c2ccccc2)oc2cc(O)c(O)cc12` [6,7-Dihydroxyflavone], 102. `CCCCCCCCCCCCCCCCCCCCCCCC(=O)O` [Tetracosanoic acid] yielded a cell number of 99.5.

`NS(=O)(=O)c1cc2c(cc1Cl)NCNS2(=O)=O` [Hydrochlorothiazide]: the cell number was 105.

As for `CC12CC3CC(C)(C1)CC(N)(C3)C2.Cl` [Memantine hydrochloride], the cell number is 106. Take `COc1ccc(OC)c2c(=S)c3ccccc3[nH]c12`: the cell number amounted to 105. Turning to `Oc1cc2c(cc1O)C(c1ccccc1)CNCC2` (racemic), the cell number was found to be 101. Turning to `CSc1nc(N)c2ncn(C3OC(COP(=O)([O-])OP(=O)([O-])[O-])C(O)C3O)c2n1.[Na+].[Na+].[Na+]` (centres undefined) [2-Methylthioadenosine diphosphate trisodium], the cell number is 99.9. Consider `CCCCCCCCCCCC(CC1OC(=O)C1CCCCCC)OC(=O)C(CC(C)C)NC=O` (centres undefined) [Tetrahydrolipistatin], for which the cell number was determined as 100. As for `NC(=O)Nc1sc(-c2ccc(F)cc2)cc1C(N)=O` [IKK-2 Inhibitor IV], the cell number was found to be 80.1. Molecule `COc1ccc(C(=O)Nc2sc3c(c2C(N)=O)CCCC3)cc1OC` registered a cell number of 98.8.

As to `COc1ccc(CC2c3cc(OC)c(OC)cc3CC[N+]2(C)CCC(=O)OCCCCCOC(=O)CC[N+]2(C)CCc3cc(OC)c(OC)cc3C2Cc2ccc(OC)c(OC)c2)cc1OC.O=S(=O)([O-])c1ccccc1.O=S(=O)([O-])c1ccccc1` (centres undefined) [Atracurium besylate], the cell number was 98.9. `CCCCCC=CCC=CCC=CC=CC(O)CCCC(=O)O` (racemic) displayed a cell number of 101. Regarding `Cc1cccc(C(=O)NCN2CCN(c3ccccc3C#N)CC2)c1.O=C(O)C=CC(=O)O` [PD 168,077 maleate], the cell number was found to be 105. The molecule `O=C1NC(=O)C(c2cn(CCCn3ccnc3)c3ccccc23)=C1Nc1ccccc1` [PKCb Inhibitor] registered a cell number of 100. As for `Cc1ncc([N+](=O)[O-])n1CCO` [Metronidazole], the cell number came out at 102. Next, `COc1ccccc1N1CCN(CC(O)COc2cccc3ccccc23)CC1.Cl.Cl` (centres undefined) [Naftopidil dihydrochloride]: 101; `Nc1nc(Cl)nc2c1ncn2C1OC(COP(=O)([O-])OP(=O)([O-])OP(=O)([O-])[O-])C(O)C1O.[Na+].[Na+].[Na+].[Na+]` (centres undefined) [2-Chloroadenosine triphosphate tetrasodium]: 102; `O=C(O)CCCCC1CCSS1` (racemic): 104.

The molecule `Nc1ccc(O)c(C(=O)O)c1` [5-Aminosalicylic acid] came in with a cell number of 107. In turn, `Cc1cc(F)c(Nc2ncnc3cc(OCc4ccccc4)ccc23)cc1O.Cl` displayed a cell number of 91.6. For `OCC1OC(n2cnc3c(NC4CCCCC4)ncnc32)C(O)C1O` (centres undefined) [N6-Cyclohexyladenosine], the cell number worked out at 100. To `O=C(Nc1ncc(-c2cc(C(F)F)nn2-c2c(Cl)cccc2Cl)s1)C1CC1` belongs 52.3; to `CC(=O)Nc1ccc(NC(=S)NC(=O)c2ccc(C(C)(C)C)cc2)cc1` [p53 Activator (Tenovin-1)], 96.5; to `COc1ccc(-c2ccc3c(N4CCOCC4)nc(N4CC(C)OC(C)C4)nc3n2)cc1CO` (centres undefined), 73.

On to `C=CCc1ccccc1OCC(O)CNC(C)C.Cl` (centres undefined) [Alprenolol.HCl], for which the cell number is 102.

Regarding `O=C(O)CCc1nc(-c2ccccc2)c(-c2ccccc2)o1` [Oxaprozin], the cell number turned out to be 104.
